From PubChem BioAssay (NCATS) come the findings set out here.

Results filed as inconclusive are left out. A number with no mark means an inactive call. Calls come from the whole dose curve; as a rule, active = well fitted curve in the direction sought with a large enough effect; inconclusive = small, poorly fitted or top-dose-only effect, or another doubt; inactive = no such curve, though single readings can be large or run the other way.
% is set by controls: 0 for no effect and ±100 for the full control effect.

The assay is described as follows: qHTS Assay for Identifying Gametocytocidal Compounds (AID 743244).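 Note: actives lower the fluorescent signal which means gametocytes are killed.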 As to conditions: P. falciparum 3D7 stage III-V gametocytes, alamarBlue, 72 h; max response: active compounds read low. The gist of the method:
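Using 20,000 stage III–V 3D7 gametocytes per well, compounds were incubated 72 h under 37 °C/5% CO2. Viability was then assessed by 24 h alamarBlue reduction, measured fluorometrically at 525/598 nm.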
With `Cc1ccsc1C(=CCCN1CCC[C@@H](C(=O)O)C1)c1sccc1C`, the max response is -0.959%.

As to `Cc1c(C)c2c(c(C)c1OC(=O)c1cccnc1)CC[C@@](C)(CCC[C@H](C)CCC[C@H](C)CCCC(C)C)O2`, the max response is 6.89%.

`CC(O)CCCCn1c(=O)c2c(ncn2C)n(C)c1=O` (stereo not given): the max response is -9.87%.

In the case of `CCS(=O)(=O)CCn1c([N+](=O)[O-])cnc1C`, the max response is 9.95%.

Consider `CC(C)C[C@@H](N)C(=O)O`, for which the max response was -9.37%.
